Source: PubChem BioAssay (Tox21)
Records with an inconclusive call do not appear. Calls of active or inactive are those of the source. Unless noted, calls follow the shape of the dose curve; as a rule, active = well fitted curve in the direction sought with a large enough effect in the repeat runs; inconclusive = weak or mixed curves; inactive = no such curve, though single readings can be large; an effect the other way counts as inactive or inconclusive.

Key:
[1] = qHTS assay to identify small molecule antagonists of the estrogen receptor beta (ER-beta) signaling pathway - cell viability counter screen (AID 1259382);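 also: HEK293T cells carrying ER-beta-UAS-bla reporter stimulated with estradiol; series mostly up to about 92 µM; nearly all actives have a fitted effect of over 55% in size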
In short: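 ER-beta-UAS-bla HEK293T cells (2,000/well, 2% charcoal-stripped FBS) were pre-incubated 6 hr at 37C, then given compound plus 1nM final 17-beta-estradiol for 16 hr. Viability was read in the same wells by CellTiter-Glo luminescence after 30 min at room temperature.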

[2] = target: Thyrotropin receptor (Homo sapiens) (UniProt P16473); experiment: qHTS assay to identify small molecule antagonists of the thyroid stimulating hormone receptor (TSHR) signaling pathway (AID 1259385; calls by dose curve; also: nearly all actives have a fitted effect of over 20% in size)
Chain of Thyrotropin receptor (Homo sapiens) (P16473 whole entry, looked up): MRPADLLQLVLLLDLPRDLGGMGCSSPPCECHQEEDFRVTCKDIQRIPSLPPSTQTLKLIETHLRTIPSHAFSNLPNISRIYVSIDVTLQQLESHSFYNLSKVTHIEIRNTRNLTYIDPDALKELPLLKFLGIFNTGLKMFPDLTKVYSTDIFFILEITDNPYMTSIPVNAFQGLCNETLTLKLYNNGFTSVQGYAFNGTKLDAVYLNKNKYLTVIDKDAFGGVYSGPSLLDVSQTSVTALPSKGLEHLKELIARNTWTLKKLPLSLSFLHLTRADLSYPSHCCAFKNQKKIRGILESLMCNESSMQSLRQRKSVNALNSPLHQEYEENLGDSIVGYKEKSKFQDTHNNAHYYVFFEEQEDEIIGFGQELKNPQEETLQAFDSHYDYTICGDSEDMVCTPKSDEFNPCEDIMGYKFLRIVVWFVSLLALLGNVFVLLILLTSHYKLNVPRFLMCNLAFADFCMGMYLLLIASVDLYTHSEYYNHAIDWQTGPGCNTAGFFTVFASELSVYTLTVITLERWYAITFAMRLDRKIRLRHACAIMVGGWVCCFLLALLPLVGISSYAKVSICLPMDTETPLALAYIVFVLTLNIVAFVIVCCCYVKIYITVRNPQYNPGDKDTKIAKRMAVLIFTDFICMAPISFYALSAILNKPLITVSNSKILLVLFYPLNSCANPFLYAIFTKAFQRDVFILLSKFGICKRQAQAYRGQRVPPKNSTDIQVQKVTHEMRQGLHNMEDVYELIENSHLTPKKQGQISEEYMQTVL
In short: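 TSHR-HEK293 cells were plated and held 18 h at 37C/5% CO2, then given compound plus Ro20-1724 and stimulated with TSH at 1.5 ng/mL final. After 30 min at room temperature, cAMP was detected with cAMP-d2/anti-cAMP-cryptate (1 h) by fluorescence.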

[3] = qHTS assay to identify small molecule agonists of the estrogen receptor alpha (ER-alpha) signaling pathway in the presence of an antagonist - cell viability counter screen (AID 1259386);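 also: series mostly up to about 92 µM; cells exposed to compounds for 22 h at 37 °C before the viability read; nearly all actives have a fitted effect of over 30% in size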
In short: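 VM7Luc4E2 cells (endogenous full-length ER-alpha, 4×ERE-luciferase) were held 5 days in phenol red-free medium with 10% charcoal-stripped FBS, plated, then given 10.0nM ICI-182,780 and compounds at 15 concentrations for 22hr at 37C; viability read by CellTiter-Fluor fluorescence.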

[4] = target: Progesterone receptor (Homo sapiens) (UniProt P06401); experiment: qHTS assay to identify small molecule agonists of the progesterone receptor (PR) signaling pathway (AID 1346784; calls by dose curve; also: nearly all actives have a fitted effect of over 30% in size)
Chain of Progesterone receptor (Homo sapiens) (P06401 whole entry, looked up): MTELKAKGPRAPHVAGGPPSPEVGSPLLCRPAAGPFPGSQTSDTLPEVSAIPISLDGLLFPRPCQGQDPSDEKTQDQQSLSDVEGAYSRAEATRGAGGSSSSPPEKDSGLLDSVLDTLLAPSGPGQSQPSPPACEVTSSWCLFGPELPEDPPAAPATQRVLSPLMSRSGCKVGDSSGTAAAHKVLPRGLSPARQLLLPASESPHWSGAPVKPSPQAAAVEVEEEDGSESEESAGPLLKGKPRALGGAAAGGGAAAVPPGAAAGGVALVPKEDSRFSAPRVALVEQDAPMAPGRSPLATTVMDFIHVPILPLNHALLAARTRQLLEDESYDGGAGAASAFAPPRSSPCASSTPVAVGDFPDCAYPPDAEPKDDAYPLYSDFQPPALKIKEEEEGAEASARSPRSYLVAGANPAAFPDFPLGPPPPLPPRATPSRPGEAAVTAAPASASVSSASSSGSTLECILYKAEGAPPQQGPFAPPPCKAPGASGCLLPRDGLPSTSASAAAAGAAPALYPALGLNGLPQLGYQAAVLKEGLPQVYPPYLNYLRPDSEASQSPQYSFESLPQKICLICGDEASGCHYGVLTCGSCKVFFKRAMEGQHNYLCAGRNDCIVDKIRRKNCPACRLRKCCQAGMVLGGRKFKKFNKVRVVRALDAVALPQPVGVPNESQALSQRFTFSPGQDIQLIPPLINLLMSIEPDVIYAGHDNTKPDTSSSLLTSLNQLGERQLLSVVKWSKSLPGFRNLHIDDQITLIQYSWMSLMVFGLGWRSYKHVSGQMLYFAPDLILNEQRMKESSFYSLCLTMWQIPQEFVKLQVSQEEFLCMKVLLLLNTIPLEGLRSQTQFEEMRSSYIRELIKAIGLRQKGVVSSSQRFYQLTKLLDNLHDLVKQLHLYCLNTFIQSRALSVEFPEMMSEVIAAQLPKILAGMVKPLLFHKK
In short: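 Fluorescence from LiveBLAzer B/G FRET substrate cleavage (2 hr, RT) reported PR activation in PR-UAS-bla HEK 293T cells treated 16 hr at 37C/5% CO2 with compounds; medium contained 2% charcoal-stripped FBS.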

[5] = target: Progesterone receptor (Homo sapiens) (UniProt P06401); experiment: qHTS assay to identify small molecule antagonists of the progesterone receptor (PR) signaling pathway (AID 1346795; active = well fitted inhibition curve with a large enough effect in the signal ratio in the repeat runs, not every such curve was filed as active; the % refers to the signal ratio)
In short: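 Fluorescence intensity measured 2 hr after adding beta-lactamase FRET substrate to PR-UAS-bla HEK293T cells that had been co-treated 16 hr with compound and 1 nM R5020 (final concentration) in 2% charcoal-stripped FBS.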

[6] = qHTS assay to identify small molecule agonists of the progesterone receptor (PR) signaling pathway - cell viability counter screen (AID 1346799; calls by dose curve; also: nearly all actives have a fitted effect of over 45% in size)
In short: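 In parallel with the beta-lactamase readout, cytotoxicity toward PR-UAS-bla HEK293T cells was measured by CellTiter-Glo luminescence following 16 hr compound incubation in 2% charcoal-stripped FBS medium.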

[7] = qHTS assay to identify small molecule antagonists of the TGF-beta/Smad signaling pathway - cell viability counter screen (AID 1346824); also: nearly all actives have a fitted effect of over 50% in size
In short: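 SBE-bla HEK 293T cells were plated overnight at 37 C, then given compounds in DMSO plus TGF-beta1 (added as 0.25 ng/mL solution) for 5 hr. After the bla read, CellTiter-Glo was added to the same wells and luminescence read after 30 min at room temperature.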

[8] = qHTS assay to identify small molecule agonists of the TGF-beta/Smad signaling pathway - cell viability counter screen (AID 1346829); also: top concentration of the series differs between compounds; nearly all actives have a fitted effect of over 45% in size
In short: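 CellTiter-Glo luminescence readout; SBE-bla HEK 293T cells, overnight plating, compound 5 hr at 37 C/5% CO2, then bla substrate 2 hr RT, then CellTiter-Glo 30 min RT.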

[9] = qHTS assay to identify small molecule agonists of the TGF-beta/Smad signaling pathway (AID 1346859; active = well fitted activation curve with a large enough effect in the signal ratio in the repeat runs, not every such curve was filed as active; the % refers to the signal ratio; also: series mostly up to about 77 µM)
In short: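 After overnight seeding, SBE-bla HEK 293T cells are dosed with compounds in DMSO and kept 5 hr at 37 C, 5% CO2. LiveBLAzer-type FRET substrate is then applied for 2 hr at room temperature.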

[10] = target: Thyrotropin-releasing hormone receptor (Homo sapiens) (UniProt P34981); experiment: qHTS assay to identify small molecule antagonists of the thyrotropin-releasing hormone receptor (TRHR) signaling pathway (AID 1346877; active = well fitted inhibition curve with a large enough effect in the repeat runs, not every such curve was filed as active; also: series mostly up to about 51 µM)
Chain of Thyrotropin-releasing hormone receptor (Homo sapiens) (P34981 whole entry, looked up): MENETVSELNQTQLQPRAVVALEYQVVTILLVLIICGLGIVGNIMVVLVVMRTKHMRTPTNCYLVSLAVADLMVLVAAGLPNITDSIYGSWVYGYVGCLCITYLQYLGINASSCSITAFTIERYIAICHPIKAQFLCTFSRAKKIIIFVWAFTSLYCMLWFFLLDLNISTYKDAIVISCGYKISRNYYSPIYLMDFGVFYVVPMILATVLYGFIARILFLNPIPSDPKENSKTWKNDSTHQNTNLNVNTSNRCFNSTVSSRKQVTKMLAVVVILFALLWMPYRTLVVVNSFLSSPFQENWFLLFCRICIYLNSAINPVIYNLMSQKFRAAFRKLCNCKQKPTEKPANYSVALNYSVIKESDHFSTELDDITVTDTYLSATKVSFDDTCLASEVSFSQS
In short: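 TRHR-expressing HEK293 cells were seeded, cultured 18 h at 37 °C, then loaded with calcium dye for 2 h. Compounds were pre-incubated 5 min at room temperature before 1 nM TRH (final) was added, and kinetic fluorescence was recorded for 3 min.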

[11] = target: Thyrotropin-releasing hormone receptor (Homo sapiens) (UniProt P34981); experiment: qHTS assay to identify small molecule agonists of the thyrotropin-releasing hormone receptor (TRHR) signaling pathway (AID 1346891; calls by dose curve; also: series mostly up to about 58 µM)
In short: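 Compounds were tested as agonists at 15 concentrations, in triplicate, on TRHR-Hek293 cells; calcium-sensitive dye fluorescence was recorded for 3 min following addition.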

[12] = Human pregnane X receptor (PXR) small molecule agonists, qHTS cell viability counter screen (AID 1346977); also: nearly all actives have a fitted effect of over 50% in size
In short: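 Viability counter screen: CellTiter-Fluor signal in PXR-Luc HepG2 cells, 24hr compound exposure, 37C, 5% CO2.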

[13] = Caspase-3/7 induction in HepG2 cells by small molecules, qHTS assay (AID 1346978); also: nearly all actives have a fitted effect of over 15% in size
In short: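 Wild-type HepG2 cells (2,000/well) were settled 5 h at 37 C, 5% CO2, then exposed to compounds in DMSO for 17 h. Caspase-3/7 activity was read by luminescence 30 min after adding Caspase-Glo 3/7 reagent at room temperature.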

[14] = Caspase-3/7 induction in CHO-K1 cells by small molecules, qHTS cell viability counter screen (AID 1346979); also: nearly all actives have a fitted effect of over 35% in size
In short: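 Viability readout by fluorescence (CellTiter-Fluor) on wild-type CHO-K1 cells exposed for 16hr at 37C and 5% CO2 to compounds delivered in DMSO; reagent incubated 1hr before reading.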

[15] = Caspase-3/7 induction in CHO-K1 cells by small molecules, qHTS assay (AID 1346980); also: nearly all actives have a fitted effect of over 15% in size
In short: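 Wild-type cells were seeded at 1,500 per well and settled 5 hr at 37 C, 5% CO2, then exposed to DMSO-dissolved compounds for 17 hr. Caspase-Glo 3/7 reagent was added, and luminescence was read after 30min at room temperature.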

[16] = Caspase-3/7 induction in HepG2 cells by small molecules, qHTS cell viability counter screen (AID 1346981); also: series mostly up to about 92 µM; nearly all actives have a fitted effect of over 30% in size
In short: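 Wild-type HepG2 cells (2,000/well) were allowed to settle for 5 hr at 37 C, 5% CO2, then dosed with compounds in DMSO by pin transfer. After 16 hr at 37 C, CellTiter-Fluor was added and fluorescence read 1 hr later.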

[17] = target: Nuclear receptor subfamily 1 group I member 2 (Homo sapiens) (UniProt O75469); experiment: Human pregnane X receptor (PXR) small molecule agonists, qHTS assay (AID 1346982); also: nearly all actives have a fitted effect of over 35% in size; also: potency is read from the fitted curve at half-maximal effect
Chain of Nuclear receptor subfamily 1 group I member 2 (Homo sapiens) (O75469 whole entry, looked up): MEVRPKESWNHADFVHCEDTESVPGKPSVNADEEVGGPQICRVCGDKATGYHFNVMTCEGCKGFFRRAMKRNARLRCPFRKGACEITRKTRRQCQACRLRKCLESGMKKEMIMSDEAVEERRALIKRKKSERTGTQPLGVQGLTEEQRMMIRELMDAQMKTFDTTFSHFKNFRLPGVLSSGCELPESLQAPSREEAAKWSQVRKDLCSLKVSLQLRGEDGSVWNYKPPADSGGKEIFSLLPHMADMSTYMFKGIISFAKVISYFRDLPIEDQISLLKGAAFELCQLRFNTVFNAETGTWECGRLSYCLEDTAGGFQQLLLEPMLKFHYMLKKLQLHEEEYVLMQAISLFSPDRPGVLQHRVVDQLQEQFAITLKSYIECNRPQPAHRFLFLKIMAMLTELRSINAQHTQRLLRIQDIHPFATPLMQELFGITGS
In short: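 PXR-Luc HepG2 cells (CYP3A4 promoter-driven luciferase) were seeded in medium with 5% charcoal-stripped FBS, left 5 hr at 37 C, then exposed to compounds in DMSO for 24 hr. Luminescence was read after ONE-Glo addition.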

[18] = qHTS assay to identify small molecule agonists or antagonists of the thyroid stimulating hormone receptor (TSHR) signaling pathway - wild type cell line counter screen (AID 1259384; calls by dose curve)
In short: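 Wild-type HEK293 cells were plated 18 h at 37 C/5% CO2, pin-dosed with compound plus Ro20-1724 medium, held 30 min at room temperature, then given cAMP-d2 and anti-cAMP-cryptate; fluorescence was read after 1 h. Fifteen concentrations, triplicate.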

[19] = qHTS assay to identify small molecule antagonists of the progesterone receptor (PR) signaling pathway - cell viability counter screen (AID 1346798); also: series mostly up to about 92 µM; nearly all actives have a fitted effect of over 50% in size
In short: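 CellTiter-Glo luminescence; PR-UAS-bla HEK293T, 3,000 cells/well; compound + R5020, 16 hr, 37C/5% CO2; 30 min RT before read.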
% is scaled to controls: 0 for no effect and ±100 for the full control effect.

CCCCSCCCC
inactive: outcome [1] | outcome [2] | outcome [3] | Potency [4] | Potency [5] | outcome [6] | outcome [7] | outcome [8] | outcome [9] | outcome [10] | outcome [11] | outcome [12] | outcome [13] | Potency [14] | outcome [15] | outcome [16] | Potency [17]

C=C(C)C1CC=C(C)C(=O)C1 (configuration not stated)
inactive: outcome [1] | outcome [18] | outcome [2] | outcome [3] | Potency [4] | outcome [19] | outcome [6] | outcome [7] | outcome [8] | outcome [9] | outcome [12] | outcome [13] | Potency [14] | outcome [15] | outcome [16] | Potency [17]

CC(=O)O[Si](C)(OC(C)=O)OC(C)=O
inactive: outcome [1] | outcome [18] | outcome [3] | Potency [4] | Potency [5] | outcome [6] | outcome [7] | outcome [8] | outcome [9] | outcome [12] | outcome [13] | Potency [14] | outcome [15] | outcome [16] | Potency [17]

C=Cc1ccc(C(C)(C)C)cc1
inactive: outcome [1] | outcome [18] | outcome [2] | outcome [3] | Potency [4] | Potency [5] | outcome [6] | outcome [7] | outcome [8] | outcome [9] | outcome [10] | outcome [11] | outcome [12] | outcome [13] | Potency [14] | outcome [15] | outcome [16] | Potency [17]

CCC(=O)CC
inactive: outcome [1] | outcome [3] | Potency [4] | Potency [5] | outcome [19] | outcome [6] | outcome [7] | outcome [8] | outcome [9] | outcome [10] | outcome [11] | outcome [12] | outcome [13] | Potency [14] | outcome [15] | outcome [16] | Potency [17]

NCc1ccc(S(N)(=O)=O)cc1
inactive: outcome [1] | outcome [2] | outcome [3] | Potency [4] | Potency [5] | outcome [19] | outcome [6] | outcome [7] | outcome [8] | outcome [10] | outcome [11] | outcome [12] | outcome [13] | Potency [14] | outcome [15] | outcome [16] | Potency [17]

CC(=O)C(C)O (configuration not stated)
inactive: outcome [1] | outcome [18] | outcome [2] | outcome [3] | Potency [4] | outcome [6] | outcome [7] | outcome [8] | outcome [9] | outcome [10] | outcome [11] | outcome [12] | outcome [13] | Potency [14] | outcome [15] | outcome [16] | Potency [17]

CCOC(CN1CCN(CC(C)C(=O)c2ccccc2)CC1)c1ccccc1 (configuration not stated)
active: Potency [17] 14.6 µM
inactive: activity change, negative = cytotoxicity [1] -10.1% [at 19 µM] | cAMP activity change [18] 5.14% [at 18.9 µM] | activity change, negative = inhibition [2] 0.0091% [at 19 µM] | activity change, negative = cytotoxicity [3] -9.47% [at 19 µM] | activation [4] 0.845% [at 19 µM] | activity change, negative = inhibition [5] 8.35% [at 18.9 µM] | activity change, negative = cytotoxicity [6] 2.31% [at 19 µM] | viability change, negative = cytotoxic [7] -0.107% [at 15.8 µM] | activity change, negative = cytotoxicity [8] -11.2% [at 15.8 µM] | activation [9] -2.36% [at 15.8 µM] | activity, negative = inhibition [10] -3.1% [at 10.5 µM] | activation [11] 0.148% [at 11.8 µM] | activity change, negative = cytotoxicity [12] -0.628% [at 19 µM] | caspase activation [13] 0.292% [at 19 µM] | activity change, negative = cytotoxicity [14] 0.23% [at 19 µM] | caspase-3/7 activation [15] 0.336% [at 19 µM] | activity change, negative = cytotoxicity [16] -1.17% [at 19 µM]

C/C=C(\C)C(=O)OCCc1ccccc1
inactive: outcome [1] | outcome [3] | Potency [4] | Potency [5] | outcome [19] | outcome [6] | outcome [7] | outcome [8] | outcome [10] | outcome [11] | outcome [12] | outcome [13] | Potency [14] | outcome [15] | outcome [16] | Potency [17]

O=C1NC(c2ccccc2)(c2ccccc2)C(=O)N1COP(=O)(O)O
inactive: outcome [1] | outcome [2] | outcome [3] | Potency [4] | Potency [5] | outcome [19] | outcome [6] | outcome [7] | outcome [8] | outcome [9] | outcome [10] | outcome [11] | outcome [12] | outcome [13] | Potency [14] | outcome [15] | outcome [16] | Potency [17]

CCCCCCCCCCCCCBr
inactive: outcome [1] | outcome [3] | Potency [5] | outcome [6] | outcome [7] | outcome [8] | outcome [9] | outcome [10] | outcome [11] | outcome [12] | outcome [13] | Potency [14] | outcome [15] | outcome [16] | Potency [17]

C=CCCCCCCCC
inactive: outcome [1] | outcome [18] | outcome [2] | outcome [3] | Potency [4] | outcome [19] | outcome [6] | outcome [7] | outcome [8] | outcome [9] | outcome [10] | outcome [11] | outcome [12] | outcome [13] | Potency [14] | outcome [15] | outcome [16] | Potency [17]

CC(=O)OC(C)=O
inactive: outcome [1] | outcome [18] | outcome [2] | outcome [3] | Potency [4] | Potency [5] | outcome [6] | outcome [7] | outcome [8] | outcome [9] | outcome [10] | outcome [11] | outcome [12] | Potency [14] | outcome [15] | outcome [16] | Potency [17]

OCC1(CO)COCOC1
inactive: outcome [1] | outcome [18] | outcome [2] | outcome [3] | Potency [4] | outcome [19] | outcome [7] | outcome [8] | outcome [9] | outcome [10] | outcome [11] | outcome [12] | outcome [13] | Potency [14] | outcome [15] | outcome [16] | Potency [17]

c1ccc2c(CC3=NCCN3)cccc2c1
inactive: outcome [1] | outcome [18] | outcome [3] | Potency [4] | Potency [5] | outcome [19] | outcome [6] | outcome [7] | outcome [8] | outcome [9] | outcome [12] | outcome [13] | Potency [14] | outcome [15] | outcome [16] | Potency [17]
